Data on 62 molecules can be found in PubChem BioAssay AID2685 (National Center for Advancing Translational Sciences (NCATS), 2010).

Structures are written as SMILES. About 2,100 (0.66%) of roughly 320,000 compounds were called active. Inconclusive results (about 53%) are left out. The call rests on the fitted dose curve; in most records, active means well fitted inhibition curve with a large enough effect in the signal ratio, with a control signal flat (not every such curve was filed as active); inconclusive means small, poorly fitted or top-dose-only effect, or effect the other way, or a change in a side signal; inactive means flat fitted curve, though single readings scatter; the % refers to the signal ratio. For the sample, actives were picked, then their nearest neighbours and some compounds at random.
Potency means the concentration at half of the fitted maximal effect.

The nature of this assay: qHTS Assay for Lipid Storage Modulators in Drosophila S3 Cells.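 On cell number change: cells counted by Cell Tracker Red CMTPX staining in the red channel.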 On lipid storage change, negative = inhibition: on the % scale 0 is the no-effect control and ±100 the full control effect. Particulars: BODIPY lipid droplet fluorescence, 18-24 h, cells fed with added oleic acid; cell number change: measured here: cell count max response; series mostly up to 46.1 µM; lipid storage change, negative = inhibition: at the top concentration. The essentials: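 Laser-scanning cytometry quantifies lipid droplet accumulation (500–530 nm total intensity; droplet/cell object ratio) in oleic acid-fed (400 uM added) Drosophila S3 cells treated with a concentration series. 20 uM Triacsin C defined 100% inhibition.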
Background: qHTS replaces the single test concentration by a dilution series.
For the molecule `O=C(CCCCCNC(=O)N1CCn2c1nc1ccccc12)NCc1ccccc1`, the “lipid storage change, negative = inhibition” value is 7.61% (inactive) and the cell number change is 11.3%.

Regarding `CCOC(=O)Cc1nnc(NC(=O)CSc2ccc(C)cc2)s1`, the result was inactive and the cell number change is 10.4%.

With `COc1ccccc1C(CNC(=O)c1cc(C)nc2ccccc12)N(C)C` (stereo unspecified), the molecule was classed as inactive and the cell number change amounted to 9.21%.

`O=C(Cc1cccc(C(F)(F)F)c1)NCc1cccnc1`: the “lipid storage change, negative = inhibition” value was -11.2% (inactive) and the cell number change worked out at 16.2%.

On to `O=C1CC(N2CCN(c3ccc(F)cc3)CC2)C(=O)N1c1ccc(F)cc1` (stereo unspecified), for which the “lipid storage change, negative = inhibition” value was 0.693% (inactive) and the cell number change is -10.9%.

On to `O=C(Cc1ccccc1)Nc1nnc(-c2cccc([N+](=O)[O-])c2)s1`, for which the “lipid storage change, negative = inhibition” value is 2.31% (inactive) and the cell number change stood at -4.06%.

In the case of `CCN(CC)S(=O)(=O)c1cccc(NC(=O)c2ccc(SC)cc2OC)c1`, the “lipid storage change, negative = inhibition” value is 24.1% (inactive) and the cell number change was found to be 22.2%.

Regarding `COc1cc(NC(=S)NCc2cccnc2)cc(OC)c1`, the Potency is 5.8 µM (active) and the cell number change was -12.6%.

As to `Cc1ccc(N(CC(N)=O)C2SC(=O)NC2=O)cc1` (stereo unspecified), the “lipid storage change, negative = inhibition” value was -4.95% (inactive) and the cell number change is 8.58%.

`CC1CCN(C(=O)c2[nH]cnc2C(=O)N[C@@H](CCCCNC(=O)OC(C)(C)C)C(=O)OC(C)(C)C)CC1`: the “lipid storage change, negative = inhibition” value was -1.71% (inactive) and the cell number change was -11.2%.

Turning to `COc1ccccc1NC(=S)NCc1ccc(Cl)cc1`, the “lipid storage change, negative = inhibition” value is 12.7% (inactive) and the cell number change came to 8.81%.

For `O=C(c1cccnc1)N1CCN(S(=O)(=O)c2ccc(Cl)cc2)CC1`, the “lipid storage change, negative = inhibition” value was -0.561% (inactive) and the cell number change was determined as -4.89%.

As to `O=C(Nc1nccs1)c1ccccc1Br`, the “lipid storage change, negative = inhibition” value is 8.98% (inactive) and the cell number change was 3.63%.

Regarding `Oc1cccc(N2Cc3ccccc3C2)c1`, the “lipid storage change, negative = inhibition” value was -2.83% (inactive) and the cell number change is -1.3%.

`Cc1cc(C)cc(NC(=O)CCCN2C(=O)C(c3ccccc3)Oc3cccnc32)c1` (stereo unspecified): the Potency is -12%.

In the case of `COCCNC(=S)Nc1ccc(S(=O)(=O)Nc2ncccn2)cc1`, the “lipid storage change, negative = inhibition” value is 6.38% (inactive).

As for `O=C(c1ccc(NS(=O)(=O)c2cccc([N+](=O)[O-])c2)cc1)N1CCN(C(=O)c2ccco2)CC1`, the Potency was 9.2 µM (active) and the cell number change was 1.34%.

As for `CC1CCN(C(=O)c2cc(Cl)nc3ccccc23)CC1`, the “lipid storage change, negative = inhibition” value was 13.5% (inactive) and the cell number change was found to be -4.42%.

Turning to `O=C(Nc1ccccc1F)C(=O)c1cn(CC(=O)N2CCCCC2)c2ccccc12`, the “lipid storage change, negative = inhibition” value was 8.05% (inactive) and the cell number change was -5.77%.

With `COc1ccc(S(=O)(=O)N(C)c2ccc(C(=O)N3CCCC3)cc2)cc1OC`, the Potency was 0.326 µM (active) and the cell number change is -7.14%.

With `O=C(CNC(=O)COc1ccccc1)NCc1ccccc1F`, the “lipid storage change, negative = inhibition” value was -0.841% (inactive) and the cell number change is 0.16%.

As for `COCCn1c(SCC(=O)c2c(N)n(C3CC3)c(=O)[nH]c2=O)nnc1-c1ccc(Cl)cc1`, the “lipid storage change, negative = inhibition” value is 5.65% (inactive) and the cell number change was -5.22%.

As to `COc1ccc(/C(O)=C2/C(=O)C(=O)N(CCCN(C)C)C2c2ccccc2)cc1Cl` (stereo unspecified), the Potency is 13 µM (active) and the cell number change stood at 2.04%.

For the molecule `O=C(c1cnccn1)N1CCN(c2ccccc2F)CC1`, the molecule was called inactive and the cell number change stood at -10.1%.

Turning to `CC(=O)NC12CC3CC(C1)CC(C(=O)Nc1nc4c(C)cccc4s1)(C3)C2`, the Potency was 5.8 µM (active) and the cell number change came out at -14.2%.

In the case of `CC12CCC(=O)N1C(C(=O)NNC(=O)c1ccc(Cl)cc1)CS2` (stereo unspecified), the “lipid storage change, negative = inhibition” value is -23.9% (inactive) and the cell number change was 25.5%.

Take `O=C(O)[C@H]1CCCC[C@H]1C(=O)NCCc1ccccc1`: the “lipid storage change, negative = inhibition” value was 19.1% (inactive) and the cell number change turned out to be 7.81%.

Turning to `CC(OC(=O)c1nsc(Cl)c1Cl)C(=O)NCc1cccs1` (stereo unspecified), the Potency was 32.6 µM (active) and the cell number change is 2.66%.

On to `O=C(c1ccco1)N1CCCC(c2nc3c(nnn3Cc3ccccc3)c(=O)[nH]2)C1` (stereo unspecified), for which the “lipid storage change, negative = inhibition” value was 7.52% (inactive) and the cell number change amounted to 1.8%.

Consider `S=C(NCC1CCCO1)NC12CC3CC(CC(C3)C1)C2` (stereo unspecified), for which the “lipid storage change, negative = inhibition” value was 1.37% (inactive) and the cell number change is 5.13%.

For `CCCNc1nc2ccccc2c(=O)[nH]1`, the “lipid storage change, negative = inhibition” value was 8.85% (inactive) and the cell number change is -7.59%.

For `O=C1CCCC(=O)N1c1ccc(N2CCN(c3ccc([N+](=O)[O-])cc3)CC2)c([N+](=O)[O-])c1`, the Potency was 20.6 µM (active) and the cell number change stood at -26.2%.

`O=P(O)(OCc1ccccc1)OCc1ccccc1`: the “lipid storage change, negative = inhibition” value is 5.37% (inactive) and the cell number change is 4.18%.

Turning to `CNCC(=O)N1CCN(c2ncc(C(F)(F)F)cc2Cl)CC1`, the “lipid storage change, negative = inhibition” value was 4.67% (inactive) and the cell number change stood at -11.3%.

On to `Cc1ccc(-n2nc3c(=O)n(CC(=O)NCCc4ccc(Cl)cc4)nc(C)c3c2C)cc1`, for which the call was inactive and the cell number change was -10.8%.

Regarding `COc1ccc(N2CCN(CC(=O)Nc3cccc(S(=O)(=O)N4CCOCC4)c3)CC2)cc1`, the Potency was 16.4 µM (active) and the cell number change was found to be -21.6%.

As for `COc1ccc(N(CC(=O)N/N=C/c2cc3ccc(OC)cc3nc2Cl)S(=O)(=O)c2ccccc2)cc1`, the “lipid storage change, negative = inhibition” value is 6.18% (inactive) and the cell number change was 5.98%.

Consider `COc1ccc(S(=O)(=O)N2CCCC2C(=O)Nc2ccc(C(C)=O)cc2)cc1` (stereo unspecified), for which the “lipid storage change, negative = inhibition” value was 10.3% (inactive) and the cell number change was -11.3%.

With `O=C(c1ccc(Cl)cc1)N1CCN(c2ccc(F)cc2)CC1`, the “lipid storage change, negative = inhibition” value is 8.11% (inactive) and the cell number change is -2.3%.

On to `Cc1ccc(C23CC4CC(CC(C(=O)OCC(=O)N(C)C)(C4)C2)C3)cc1`, for which the “lipid storage change, negative = inhibition” value was 7.97% (inactive) and the cell number change was 4.17%.

Consider `O=C(CCN1C(=O)/C(=C\c2ccccc2F)SC1=S)N1CCCCC1`, for which the molecule was called inactive and the cell number change was 13.6%.

`COc1cc(C=O)ccc1OC(=O)c1ccncc1`: the “lipid storage change, negative = inhibition” value was 2.65% (inactive) and the cell number change was -18.5%.

`C=CCSc1nc(C)cc2c1C(=O)OC2`: the “lipid storage change, negative = inhibition” value is -1.91% (inactive) and the cell number change stood at -10%.

Take `NS(=O)(=O)c1cc(Cl)c(NC(=O)COC(=O)c2ccccn2)c(Cl)c1`: the “lipid storage change, negative = inhibition” value was 8.46% (inactive) and the cell number change was 16.5%.

As to `COc1ccccc1NC(=O)c1c([N+](=O)[O-])c(C(C)(C)C)nn1C`, the “lipid storage change, negative = inhibition” value is 4.27% (inactive) and the cell number change was 11.1%.

Regarding `COc1ccc(CC(=O)OCC(=O)Nc2ccc(C(=O)Nc3ccc(OC)cc3)cc2)cc1`, the “lipid storage change, negative = inhibition” value is 0.407% (inactive) and the cell number change was 6.99%.

With `C/C(CC(=O)Nc1cccc(Cl)c1C)=N\NC(=O)Cc1csc(N)n1`, the molecule was called inactive and the cell number change was determined as 22%.

Turning to `Cc1cccn2c(=O)c3cc(C(N)=S)c(=N)n(CCCOC(C)C)c3nc12`, the Potency is 9.2 µM (active) and the cell number change is 3.82%.

Turning to `O=C(Cn1c(C(F)(F)F)nc2ccccc21)N=Nc1c(O)[nH]c2ccc(Br)cc12`, the outcome was inactive.

Regarding `CN1CCN(Cc2nc(N)nc(Nc3ccc4c(c3)OCCO4)n2)CC1`, the “lipid storage change, negative = inhibition” value was 1.73% (inactive) and the cell number change is -0.153%.

Take `CN1CCC(N2CCCC(C(=O)O)C2)CC1` (stereo unspecified): the Potency was 6.51 µM (active) and the cell number change came out at 6.8%.

Turning to `CCOc1ccc2oc(C(=O)OCC(=O)NC3CCCCC3)c(C)c2c1`, the “lipid storage change, negative = inhibition” value is -2.63% (inactive) and the cell number change is -21.4%.

Regarding `Cc1ccc(C(=O)c2oc3nc(C)cc(C)c3c2N)cc1`, the “lipid storage change, negative = inhibition” value was -5.18% (inactive) and the cell number change was -19%.

Take `O=C1C2C3c4ccccc4C(c4ccccc43)C2C(=O)N1/N=C/c1cccc(O)c1` (stereo unspecified): the “lipid storage change, negative = inhibition” value is 3.58% (inactive) and the cell number change turned out to be 9.29%.

For the molecule `Cc1oc(C(=O)O)cc1COc1cccc2cccnc12`, the Potency was 6.51 µM (active) and the cell number change is 7.93%.

In the case of `O=C(Nc1ccc(Oc2ncnc3cc(Cl)ccc23)nc1)Nc1cccc(C(F)(F)F)c1`, the “lipid storage change, negative = inhibition” value is -3.18% (inactive) and the cell number change was determined as -3.74%.

For `COCCOCC(=O)Nc1ccc(S(=O)(=O)Nc2cc(C)nc(C)n2)cc1`, the “lipid storage change, negative = inhibition” value is -12.7% (inactive) and the cell number change is 21.3%.

`CCn1c(=O)cc(OCC(=O)Nc2ccccc2N2CCN(C)CC2)c2ccccc21`: the “lipid storage change, negative = inhibition” value is -3.92% (inactive) and the cell number change turned out to be 6.65%.

Take `Cc1ccccc1OCC(=O)Nc1c2c(nn1C(C)(C)C)CS(=O)(=O)C2`: the “lipid storage change, negative = inhibition” value was -10.3% (inactive) and the cell number change worked out at -4.53%.

Turning to `O=C(NCCc1ccc(F)cc1)Nc1ccc([N+](=O)[O-])cc1`, the Potency was 13 µM (active) and the cell number change is 18.2%.

For `CC(C)(C)C1CCC(C(=O)Nc2ccc(N3CCOCC3)cc2N2CCOCC2)CC1` (stereo unspecified), the Potency was 0.0731 µM (active) and the cell number change was 2.76%.

With `Cc1ccc(NC(=O)CN2C(=O)NC(Cc3ccccc3)C2=O)cc1` (stereo unspecified), the “lipid storage change, negative = inhibition” value was 14.8% (inactive) and the cell number change is 2.72%.
